# Test results reported in ChEMBL document CHEMBL4888484, “Replenishing the malaria drug discovery pipeline: Screening and hit evaluation of the MMV Hit Generation Library 1 (HGL1) against asexual blood stage Plasmodium falciparum ,using a nano luciferase reporter read-out” (2022).
# The whole screen tested about 150,000 compounds, of which about 540 (0.36%) showed an effect of 50% or more. Shown is part of a subset that was picked to be rich in strong results.
# System: Plasmodium falciparum
# Experiment: Primary screen in NF54 nanoGlo assay, in single point, at 2uM, 72h; a lower Z score goes with more inhibition
# Format: functional, Erythrocyte
# Settings: timepoint 72 hour
SMILES,% Inhibition [%],Z score
COc1ccc(N2C(=O)c3ccccc3[C@@H]2c2cn(C)c3ccccc23)cc1,7,-0.85
COc1ccc(CNC(=O)CCc2c(C)nn(-c3ccc4nnc(C)n4n3)c2C)c(OC)c1,5,-0.63
CCOC[C@@H](O)CN(Cc1c(-c2ccccc2)noc1N1CCC(C)CC1)CC1CC1,35,0.79
Cn1cc(S(=O)(=O)NCc2cc(C3CC3)ncn2)cn1,16,-2.16
C[C@@H](CO)N(C)S(=O)(=O)[C@H]1C[C@@H]1c1ccc(Br)cc1,1,-0.19
COc1ccc(-n2c(-c3sc(Nc4ccc(Cl)cc4)nc3C)nc3ccccc3c2=O)cc1,-3,0.38
CC(NCC1CS(=O)(=O)c2ccccc21)[C@@H]1C[C@H]1C1CC1 (stereo not given in full),-3,0.41
CCC(C)C(NC(=O)C1CCC(C)CC1)C(=O)NC1CCN(Cc2ccccc2)CC1 (stereo not given),-3,0.32
Cc1cc(=O)[nH]c(-n2nc(C3CC3)cc2NC(=O)c2ccc(C(C)(C)C)cc2)n1,57,-4.8
CCOc1ccc([C@@]2(O)CN3C=CC=CC3=[N+]2c2ccccc2)cc1,-39,4.59
CC1(C)CN(C(=O)c2c(O)cnc3c(F)cccc23)C1C1CCCO1 (stereo not given),-4,0.64
Cc1cccc(C)c1OCC(=O)Nc1ccc(-c2nc3cc4ccccc4cc3[nH]2)cc1,49,-5.57
O=C1N[C@H]2C[C@@H](C(=O)NC[C@H]3O[C@H](CCOc4ccccc41)CC[C@@H]3O)N(Cc1ccc3c(c1)OCO3)C2,26,-2.92
CC(C)COC(=O)c1nc2ccccc2nc1Nc1ccc2c(c1)OCCO2,8,-0.98
O=S(=O)(CCO)c1ccc(NCc2ccc(Cl)s2)cc1,-5,0.74
Cc1ccc2[nH]c3c(c2c1)CN(C)CCC3,4,-0.52
CC(C)N(CC(=O)Nc1nccs1)Cc1ccccn1,65,-10.08
CC(=O)N1CCC(N2CCC[C@H](C(=O)c3ccc4c5c(cccc35)CC4)C2)CC1,-11,1.6
Cc1nc(C(=O)NC[C@@]23CCC[C@@H]2OCC3)c(-c2ccccc2)o1,0,-0.01
O=C(Nc1ccc(C2(c3ccc(NC(=O)c4ccc(F)cc4)cc3)c3ccccc3C(=O)c3ccccc32)cc1)c1ccc(F)cc1,77,-2.85
O=C1c2ccccc2C(=O)N1Cc1cnc(N2CCCCC2)s1,45,0.07
COc1nc(NC2CCS(=O)(=O)CC2)ncc1F,65,-7.11

SMILES,% Inhibition [%],Z score
COc1c[nH]c(C(=O)NC2CCN(Cc3ccccc3)CC2)cc1=O,60,-7.68
Cc1ccc(-n2cc(NC(=O)c3cc(C)no3)cn2)c(C)c1,-5,0.56
CCNC(=O)N[C@H]1CCN(C2CCCCCC2)C1,1,-0.09
Fc1ccc(COc2cccc(CNCCN3CCOCC3)c2)cc1,33,1.13
Cc1nonc1CN1CC[C@@]2(CCCN(C3CCCCC3)C2=O)C1,-1,0.17
CCN1C(=O)c2ccccc2N2C(=O)CC[C@@]12C(=O)Nc1nccs1,8,-0.95
CC1CCN(c2nccnc2Oc2ccc(C(=O)N3CCN(c4ccccc4Cl)CC3)cc2)CC1,11,-1.7
CCn1c(-c2cc(NC(=O)c3ccc4c(c3)OCO4)[nH]n2)cc2ccc(OC)cc21,52,-0.45
Cn1ccc(NS(=O)(=O)c2cccc3c2N=S=N3)n1,-1,0.06
COc1cc(-c2n[nH]cc2CN(C[C@H]2CCC(=O)N2)C(C)C)cc(OC)c1OC,-18,1.93
O=C(Cc1ccc(N(Cc2cccc(F)c2)C(=O)c2cccc(F)c2)cc1)NCCN1CCCC1,3,-0.41
Cc1cnc(=O)n(CC(=O)N2CCN(c3ccccc3F)CC2)c1,-1,0.07
CC1CCN(c2nccnc2Oc2ccc(C(=O)NCc3ccco3)cc2)CC1,-1,0.13
Cc1cc(C2CCC(C(=O)NCC3CC3)CN2C(=O)NC(C)C)ccc1F (stereo not given),0,0
CN1CCN(S(=O)(=O)N[C@@H](CO)c2ccc(F)cc2)CC1,-12,2.47
Cc1ccc(CN2C[C@@H](CO)[C@H](NC(=O)C3CCC3)C2)o1,-6,0.86
Oc1cc(C(F)(F)F)c2cc3c(cc2n1)OCO3,30,-3.35
O=C(Nc1nc(C(=O)N2CCN(c3ncccn3)CC2)co1)c1ccsc1,-2,0.31
O=S(=O)(c1ccc2c(c1)OCCO2)N1CC[C@H](Oc2ccncc2Cl)C1,-7,1.4
O=C(c1ccccc1Oc1ccccc1)N1CCO[C@]2(CNCCOC2)C1,5,-0.96
CC(C)c1cc(=O)[nH]c(-n2nc(C3CC3)cc2NC(=O)c2ccc(F)c(F)c2)n1,5,-0.72
CN1CCC(N2CCN(Cc3ccc4cc(O)ccc4c3)CC2)CC1,90,-8.27

SMILES,% Inhibition [%],Z score
Fc1ccc([C@@H]2CCN2CCn2cc(Cl)cn2)cc1,12,-1.59
Fc1ccc(N2CCN(c3nn4cnnc4c4ccccc34)CC2)cc1,-10,1.31
O=C(c1cccc2cc[nH]c12)N1C[C@@H]2[C@H](C1)[C@H]1CC[C@@H]2O1,18,-1.92
COc1ccc(-c2cc3c(=O)n(CCNC(=O)Cc4ccc(F)cc4)ccn3n2)cc1,-7,1.17
CC1=C(C(=O)Nc2ccccc2)[C@H](c2ccc(Cl)cc2)c2c(n(C)c(=O)n(C)c2=O)N1,-3,0.36
CCN1CCN(Cc2cccc3cccnc23)C(C)(C)C1=O,-9,1.65
NC(=O)CO[C@H]1CCOC[C@H]1NC(=O)c1ccc(Oc2ccccc2)o1,4,-0.64
CC(C)C(=O)N(Cc1ccc(OS(=O)(=O)C(C)C)cc1)CC1CC1,-21,4
COc1ccc(F)cc1S(=O)(=O)N1CCn2c(nn(C)c2=O)C1,-13,2.3
Cc1cc(NC(=O)c2cccc(-n3ccnn3)c2)nc(=O)[nH]1,-14,2.12
O=C1[C@@H]2C(c3ccccc3Cl)=NO[C@@H]2C(=O)N1c1ccc2ccccc2c1,-9,1.2
CCN1C[C@H](Nc2ncccc2C#N)[C@@H](OC)C1,-13,1.15
Cn1nc(-c2nc(-c3cccc(F)c3)no2)c2c1CCN(C(=O)c1cccc(F)c1)C2,-7,0.84
Clc1ccc(-c2cn3c(nc4ccccc43)c(-c3ccccc3)n2)cc1,-43,5.09
Cc1c([C@@H](NCc2ncccc2O)C(C)C)oc2ccccc12,97,-8.67
O=C(NCc1ccc(Br)cc1)NC1CC2OCCCC12 (stereo not given),-11,1.4
Cc1cc(=O)[nH]c(-n2nc(C3CC3)cc2NC(=O)C(c2ccccc2)c2ccccc2)n1,86,-11.5
Cc1cc(C(=O)NCc2ccncc2)c(=O)n(C)c1C,-11,1.52
O=S(=O)(c1ccc(F)c(Cl)c1)N1CC[C@H](Oc2ccncc2Cl)C1,72,-13.57
COc1ccc2[nH]c3c(c2c1)CCN(C(=O)c1ccc(C)c(C)c1)[C@H]3COCc1ccccc1,0,0.02
COc1nc(-c2cccc(C(=O)NCC3CCOCC3)c2)ncc1F,70,-12.03
O=C(N[C@H]1CCn2nccc2C1)c1ccc(OC(F)F)cn1,-8,0.97

SMILES,% Inhibition [%],Z score
Cc1ccc(NC(=O)Cc2nnc(-c3ccc4ncccc4c3)o2)c(Cl)c1,-6,0.57
COc1cccc(NC(=O)Cn2ccc3ccc(-c4nnc(C)o4)cc32)c1,7,-0.81
Cc1nc(-c2ccco2)ccc1C(=O)N[C@@H](C)c1nnnn1C,-12,1.8
c1ccc(-c2nc(CN3CCc4ccccc4C3)cs2)cc1,-1,0.12
Cc1cc(Nc2ccc(C)c(Cl)c2)c2cccc(C)c2n1,23,-2.05
C[N+]12CCCC[C@@H]1[C@H](COC(=O)c1ccccc1Cl)CCC2 (stereo not given in full),7,-0.65
COc1ccccc1C(=O)C(=O)NC1CC(C)(C)NC(C)(C)C1,-6,0.73
Cc1nn(CCO)c(C)c1[C@@H]1NCCc2[nH]cnc21,-16,2.3
C=C1C2CCC3(C4C[C@@H]5[C@@]6(C)CCC[C@]5(C3[C@H]2O)[C@@H]4N(CC)C6)[C@@H]1O (stereo not given in full),31,-3.48
CCn1cc(C(=O)Nc2ccc(OCCN3CC[C@H](C)C3)cc2)cn1,5,-0.92
Cc1ccc(-c2nnc(N3CCC4(CCOC4)C3)n2CC2CCCO2)s1 (stereo not given),-3,0.32
Cc1ccc(-n2nnnc2C2(NC(C)C)CCCC2)cc1,-3,0.43
O=S(=O)(c1cccc(F)c1F)N1CCN(Cc2nccn2C(F)F)CC1,-4,0.57
CN(C[C@H](O)C(F)(F)F)C(=O)c1ccc(C#N)cn1,-15,1.32
CCn1c(-c2cc(NC(=O)c3ccncc3)[nH]n2)cc2ccc(OC)cc21,34,-3.83
CCCN(CCC)C(=O)c1cc(F)ccc1OC,-10,1.09
Cc1nn(C)c(C)c1CC(=O)N1CCC2(CCC2)S(=O)(=O)CC1,-5,0.46
CCn1cnc2c(N3CCCOC3)ncnc21,-5,0.67
Cc1ccc(S(=O)(=O)N(CC(=O)N[C@@H](C)c2ccccc2)c2cccc(Br)c2)cc1,50,-1.08
